This note sets out measurements from PubChem BioAssay (NCI).

The panel holds about 79,000 compounds, 15% with a hit somewhere; the sample as a whole holds those more often. Values without a mark were called inactive. Activity calls are given as the source filed them. Cut-off read from the data, not from the text of the source: active = growth inhibition above about 70%; inactive = the rest. Where a SMILES comes first, the peptide text is derived from it. [ ]: non-standard residue; d: D form. Phe(4-Cl) = N[CH](Cc1ccc(Cl)cc1)C(=O)O; 3Pal = N[CH](Cc1cccnc1)C(=O)O

Assay [1] in a line: NCI Yeast Anticancer Drug Screen. Data for the rad50 strain (AID 155).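 Note: 0% = growth of vehicle-only cultures of the same strain.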 Particulars: S. cerevisiae rad50 strain growth inhibition, active compounds read high. An outline of the steps: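 Growth of the mutant yeast was measured after compound exposure and referenced to vehicle-treated cultures.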
Assay [2] in a line: NCI Yeast Anticancer Drug Screen. Data for the mec2-1 strain (AID 157). As to conditions: S. cerevisiae mec2-1 strain, active compounds read high. An outline of the steps: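 Cells of the genetically defined mec2-1 yeast strain are incubated with test compound. Inhibition of growth is calculated against vehicle-treated controls.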
Assay [3] can be described thus: NCI Yeast Anticancer Drug Screen. Data for the sgs1 mgt1 strain (AID 161).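 Note: 0% = growth of cultures given vehicle only.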 As to conditions: S. cerevisiae sgs1 mgt1 strain, active compounds read high. An outline of the steps: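 Test agents were incubated with a DNA-repair-mutant yeast strain. Growth was then read and compared against vehicle-treated controls.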
Assay [4] is described as follows: NCI Yeast Anticancer Drug Screen. Data for the cln2 rad14 strain (AID 165).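 Note: 0% = growth equal to vehicle treated cultures.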 Particulars: S. cerevisiae cln2 rad14 strain, active compounds read high. An outline of the steps:
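The screen exposed genetically defined yeast (cln2 rad14) to test compounds and scored growth inhibition relative to vehicle-treated controls.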

The nature of assay [5]: NCI Yeast Anticancer Drug Screen. Data for the bub3 strain (AID 167). Particulars: S. cerevisiae bub3 mutant strain, active compounds read high. An outline of the steps: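 Whole-cell yeast assay. The mutant strain was incubated with compounds, and growth inhibition was determined by comparison with vehicle-treated cells.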
Assay [6] is described as follows: NCI Yeast Anticancer Drug Screen. Data for the mlh1 rad18 strain (AID 175). Particulars: S. cerevisiae mlh1 rad18 strain growth inhibition, active compounds read high. An outline of the steps:
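Compound-treated yeast growth, normalised to vehicle controls. Strain bears defined DNA repair mutations.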

[7] abbreviates: at 5.0 µM (retest, dose inferred, filed as 0.5).
[8] abbreviates: at 50.0 µM (retest, dose inferred, filed as 5.0).

As for `CC(=O)NC(Cc1ccc(Cl)cc1)C(=O)NC(Cc1ccc(Cl)cc1)C(=O)NC(Cc1cccnc1)C(=O)NC(CO)C(=O)NC(Cc1ccc(O)cc1)C(=O)NC(CCCN=C(N)N)C(=O)NC(CC(C)C)C(=O)NC(CCCN=C(N)N)C(=O)N1CCCC1C(=O)NC(C)C(=O)O` (stereo not given) (Ac-[Phe(4-Cl)][Phe(4-Cl)][3Pal]SYRLRPA-OH; configuration not given here), the growth inhibition in assay [1] (setting [7]) is -20%; in assay [1] (setting [8]), -8%; in assay [1] (at 50.0 µM) it was 18.1%; in assay [2] (setting [7]), -9%; in assay [2] (setting [8]) it was -16%; in assay [2] (at 50.0 µM), 17.9%. Further, the growth inhibition in assay [3] (setting [7]) was -14%; in assay [3] (setting [8]), 0%; in assay [3] (at 50.0 µM), 5.15%; in assay [4] (setting [7]), -18%; in assay [4] (setting [8]), -7%; in assay [4] (at 50.0 µM) it was 9.9%. The growth inhibition was -4% in assay [5] (setting [7]); 8% in assay [5] (setting [8]); 16.7% in assay [5] (at 50.0 µM); 29% in assay [6] (setting [7]); -22% in assay [6] (setting [8]); 53.4% in assay [6] (at 50.0 µM).
Take `O=C(O)c1c2c(c(O)c3c1CN(C1CCCCC1)CO3)OCN(C1CCCCC1)C2`: the growth inhibition in assay [1] (setting [7]) was 8%; in assay [1] (setting [8]), 35%; in assay [1] (at 50.0 µM), 50.4%; in assay [2] (setting [7]), 3%; in assay [2] (setting [8]), 8%; in assay [2] (at 50.0 µM), 53.1%. Further, the growth inhibition in assay [3] (setting [7]) was 4%; in assay [3] (setting [8]), 25%; in assay [3] (at 50.0 µM), 72.1% (active); in assay [4] (setting [7]), -17%; in assay [4] (setting [8]) it was 5%; in assay [4] (at 50.0 µM), 73.7% (active). The growth inhibition in assay [5] (setting [7]) is 2%; in assay [5] (setting [8]), 11%; in assay [5] (at 50.0 µM), 32.1%; in assay [6] (setting [7]) it was 0%; in assay [6] (setting [8]), 25%; in assay [6] (at 50.0 µM), 83.8% (active).
Regarding `Cc1ccc(C(=O)C(CCC#N)(CCC#N)CCC#N)cc1`, the growth inhibition in assay [1] (setting [7]) was -8%; in assay [1] (setting [8]) it was -5%; in assay [1] (at 50.0 µM) it was -13.7%; in assay [2] (setting [7]), -8%; in assay [2] (setting [8]), -17%; in assay [2] (at 50.0 µM) it was -0.25%. For the same compound, the growth inhibition in assay [3] (setting [7]) is -1%; in assay [3] (setting [8]), -11%; in assay [3] (at 50.0 µM) it was 8.85%; in assay [4] (setting [7]) it was -15%; in assay [4] (setting [8]), -3%; in assay [4] (at 50.0 µM) it was -6.25%. The growth inhibition in assay [5] (setting [7]) was 12%; in assay [5] (setting [8]), 15%; in assay [5] (at 50.0 µM), 1.1%; in assay [6] (setting [7]), 4%; in assay [6] (setting [8]), -6%; in assay [6] (at 50.0 µM), 4.3%.
On to `COc1cccc(C2c3cc4c(cc3OC(O)C2C)OCO4)c1O` (stereo not given), for which the growth inhibition in assay [1] (setting [7]) was -10%; in assay [1] (setting [8]) it was 8%; in assay [1] (at 50.0 µM), 13.6%; in assay [2] (setting [7]), -5%; in assay [2] (setting [8]), 23%; in assay [2] (at 50.0 µM), 11.5%. The growth inhibition in assay [3] (setting [7]) was 1%; in assay [3] (setting [8]) it was 24%; in assay [3] (at 50.0 µM), -6.55%; in assay [4] (setting [7]) it was 7%; in assay [4] (setting [8]), 4%; in assay [4] (at 50.0 µM), 12.6%. For the same compound, the growth inhibition in assay [5] (setting [7]) is -4%; in assay [5] (setting [8]), 27%; in assay [5] (at 50.0 µM) it was 34.1%; in assay [6] (setting [7]) it was -7%; in assay [6] (setting [8]) it was 30%; in assay [6] (at 50.0 µM), 58%.
Consider `OC(CBr)c1cc(-c2ccccc2)nc2ccccc12` (stereo not given), for which the growth inhibition in assay [1] (setting [7]) was -3%; in assay [1] (setting [8]), 98% (active); in assay [1] (at 50.0 µM) it was -5.25%; in assay [2] (setting [7]), -2%; in assay [2] (setting [8]) it was 96% (active); in assay [2] (at 50.0 µM) it was 18.1%. Further, the growth inhibition in assay [3] (setting [7]) is -3%; in assay [3] (setting [8]), 97% (active); in assay [3] (at 50.0 µM), 41.8%; in assay [4] (setting [7]) it was -17%; in assay [4] (setting [8]), 93% (active); in assay [4] (at 50.0 µM), -24.7%. Besides, the growth inhibition is 1% in assay [5] (setting [7]); 99% (active) in assay [5] (setting [8]); 69.3% in assay [5] (at 50.0 µM); -3% in assay [6] (setting [7]); 97% (active) in assay [6] (setting [8]); 28.2% in assay [6] (at 50.0 µM).
On to `NC(N)=NS(=O)(=O)c1ccc(N=Cc2c3ccccc3nc3cc(Cl)ccc23)cc1`, for which the growth inhibition was 5% in assay [1] (setting [7]); -4% in assay [1] (setting [8]); 95.1% (active) in assay [1] (at 50.0 µM); 11% in assay [2] (setting [7]); -2% in assay [2] (setting [8]); 93% (active) in assay [2] (at 50.0 µM). The growth inhibition in assay [3] (setting [7]) was 4%; in assay [3] (setting [8]), -5%; in assay [3] (at 50.0 µM) it was 96.2% (active); in assay [4] (setting [7]), -5%; in assay [4] (setting [8]), -3%; in assay [4] (at 50.0 µM) it was 91.5% (active). Further, the growth inhibition was 10% in assay [5] (setting [7]); 0% in assay [5] (setting [8]); 26.5% in assay [5] (at 50.0 µM); 6% in assay [6] (setting [7]); -2% in assay [6] (setting [8]); 97% (active) in assay [6] (at 50.0 µM).
For the compound `CNC(=O)OCc1c(COC(=O)NC)c(-c2ccc(OC)cc2)n2c1CCC2`, the growth inhibition is 28% in assay [1] (setting [7]); 33% in assay [1] (setting [8]); 28.4% in assay [1] (at 50.0 µM); 19% in assay [2] (setting [7]); 21% in assay [2] (setting [8]); 74.9% (active) in assay [2] (at 50.0 µM). The growth inhibition in assay [3] (setting [7]) is 44%; in assay [3] (setting [8]) it was 68%; in assay [3] (at 50.0 µM) it was 70.9% (active); in assay [4] (setting [7]), 38%; in assay [4] (setting [8]) it was 43%; in assay [4] (at 50.0 µM), 73.7% (active). In addition, the growth inhibition is 50% in assay [5] (setting [7]); 46% in assay [5] (setting [8]); 48.4% in assay [5] (at 50.0 µM); 23% in assay [6] (setting [7]); 32% in assay [6] (setting [8]); 92.6% (active) in assay [6] (at 50.0 µM).
Take `CC(O)CCc1nc2ccccc2[nH]1` (stereo not given): the growth inhibition in assay [1] (setting [7]) was 3%; in assay [1] (setting [8]), -4%; in assay [1] (at 50.0 µM), 17.3%; in assay [2] (setting [7]) it was 2%; in assay [2] (setting [8]), -3%; in assay [2] (at 50.0 µM), 3.15%. The growth inhibition is -1% in assay [3] (setting [7]); 0% in assay [3] (setting [8]); -1.3% in assay [3] (at 50.0 µM); 2% in assay [4] (setting [7]); 27% in assay [4] (setting [8]); 57.2% in assay [4] (at 50.0 µM). For the same compound, the growth inhibition was 3% in assay [5] (setting [7]); 6% in assay [5] (setting [8]); -6.65% in assay [5] (at 50.0 µM); 0% in assay [6] (setting [7]); -8% in assay [6] (setting [8]); 11.7% in assay [6] (at 50.0 µM).
In the case of `CCS(=O)(=O)OC(C)CCl` (stereo not given), the growth inhibition in assay [1] (setting [7]) was -2%; in assay [1] (setting [8]), -3%; in assay [1] (at 50.0 µM), -5.65%; in assay [2] (setting [7]), 1%; in assay [2] (setting [8]), 0%; in assay [2] (at 50.0 µM) it was -14.7%. Moreover, the growth inhibition in assay [3] (setting [7]) is 0%; in assay [3] (setting [8]), -1%; in assay [3] (at 50.0 µM), 11.8%; in assay [4] (setting [7]) it was -2%; in assay [4] (setting [8]) it was 2%; in assay [4] (at 50.0 µM), 70.2% (active). Moreover, the growth inhibition is -2% in assay [5] (setting [7]); -3% in assay [5] (setting [8]); -4.9% in assay [5] (at 50.0 µM); -2% in assay [6] (setting [7]); -5% in assay [6] (setting [8]); 49.5% in assay [6] (at 50.0 µM).
Consider `O=C(CNc1ccccc1[N+](=O)[O-])Nn1c(-c2ccccc2)nc2ccccc2c1=O`, for which the growth inhibition in assay [1] (setting [7]) is 20%; in assay [1] (setting [8]), 36%; in assay [1] (at 50.0 µM), 59.1%; in assay [2] (setting [7]), 2%; in assay [2] (setting [8]) it was 33%; in assay [2] (at 50.0 µM), 38.5%. Further, the growth inhibition was 17% in assay [3] (setting [7]); 33% in assay [3] (setting [8]); 69% in assay [3] (at 50.0 µM); 9% in assay [4] (setting [7]); 35% in assay [4] (setting [8]); 36% in assay [4] (at 50.0 µM). Moreover, the growth inhibition is -8% in assay [5] (setting [7]); 34% in assay [5] (setting [8]); 46.7% in assay [5] (at 50.0 µM); 10% in assay [6] (setting [7]); 48% in assay [6] (setting [8]); 75.5% (active) in assay [6] (at 50.0 µM).
